Activity calls are given as the source filed them. Entries that show only a call come without a potency. Calls come from the whole dose curve; as a rule, active = well fitted inhibition curve with a large enough effect; inconclusive = small, poorly fitted or top-dose-only effect; inactive = flat fitted curve, though single readings scatter.
Target: Luciferin 4-monooxygenase (Photinus pyralis) (UniProt P08659)
Experiment: Primary firefly luciferase (FLuc) qHTS assay for identification of artifact compounds. (AID 1845220); note: nearly all actives have a fitted effect of over 60% in size
Conditions: purified firefly luciferase, luminescence, 5 min; series mostly up to 54.1 µM
Text: PI: Alexander Tropsha Ph.D.
UNC Eshelman School of Pharmacy
University of North Carolina, Chapel Hill, North Carolina
Hits from high-throughput screening (HTS) of chemical libraries are often false positives due to their interference with the assay detection technology. In response to this problem, we generated the largest publicly available library of chemical liabilities and developed a free webtool to predict HTS artifacts, both of which are described herein. More specifically, we generated, curated, and integrated HTS datasets for thiol reactivity, redox activity, and luciferase (firefly and nano) activity. Using these curated datasets, we developed and validated several Quantitative Structure-Interference Relationship (QSIR) models to predict nuisance behavior. […] These models were employed for virtual profiling of the National Center for Advancing Translational Science's (NCATS) in-house library, and 256 compounds for each assay were selected for the experimental validation of nuisance behavior. The BA for these external predictions ranged from 58 to 78% for compounds within the applicability domains of the models. […] The models developed in this study, along with aggregation models previously developed by our group (SCAM Detective) were implemented in "Liability Predictor," an online tool which may be used as part of chemical library design or for triaging HTS hits. Both the models and the curated datasets are publicly available at https://liability.mml.unc.edu/.
SEQUENCE No. (e.g., 1, 2, 3, etc.); […] (e.g., Cells, Incubation, Reagent, etc.); VALUE; DESCRIPTION.
1; Reagent; 3 uL; Luciferase substrate mixture.
2; Compounds and control; 16 nL; Kalypsis pin tool (Wako USA) equipped with a 1536-well pin head.
4; Reagent; 1 uL; Luciferase enzyme.
6; Detection; Luminescence, ViewLux microplate reader.
NOTES (numbers refer to Sequence numbers above)
1. 3 uL of luciferase substrate mixture containing D-luciferin and ATP (final concentrations of 10 uM and 10 uM, respectively) in assay buffer (10 mM Mg-acetate, 0.01% Tween-20, 0.05% bovine serum albumin, 50 mM Tris acetate, pH 7.6) was dispensed into all wells of a 1536-well assay plate (solid-bottom white plate; Greiner Bio One, Monroe, NC).
2. A Wako Pin-tool (Wako Automation, Richmond, VA) was used to transfer 16 nL of compounds (consisting of 7-plates in qHTS format, final concentration range 18.3 nM to 114 uM) or control PTC124 (final concentration range 1.22 nM to 40 uM).
3. 15 min. incubation at room temperature protected from light.
4. 1 uL of luciferase enzyme (final concentration 10 nM, Photinus pyralis luciferase) or buffer was dispensed for a final assay volume of 4 uL.
5. Plates were centrifuged (121xg, 15 seconds) and incubated for 5 minutes.
6. Samples were read for luminescence on a ViewLux CCD imager (PerkinElmer). Data were normalized to no-enzyme (0% activity) and no-inhibitor (DMSO; 100%) controls and the resulting percent inhibition data were fitted to a 4-parameter Hill equation using NCATS in-house software.
Potency is the fitted concentration of half-maximal effect.

**Q.** CC1=C(C(=O)Nc2cc(Cl)ccc2Cl)C(c2ccco2)C2=C(CCCC2=O)N1 (stereo not given) was tested. Which Potency did it give?
**A.** inactive

**Q.** How did the Potency turn out when Cc1ccc(NC(=O)C(C)C)cc1C1CCN(Cc2ccc(Oc3ccc(F)c(F)c3)cc2)CC1 was run?
**A.** inactive

**Q.** For CC1(C)SCCN(S(=O)(=O)c2ccc(Oc3ccncc3)cc2)[C@H]1C(=O)NO, which Potency is on record?
**A.** inactive

**Q.** How did the Potency turn out when COCCCNC(=O)c1ccc(Cn2c(=O)c3ccccc3n(Cc3ccc(C(C)C)cc3)c2=O)cc1 was run?
**A.** inactive

**Q.** Which Potency does the source give for CCOC(=O)CCNc1cc(N2CCc3ccccc3CC2)nc(-c2cccnc2)n1 here?
**A.** inactive

**Q.** CNC(=O)c1ccc2c(c1)CCO[C@H]2CCN1CCN(c2ccc(OC)cc2)CC1 was tested. Which Potency did it give?
**A.** inactive

**Q.** Which Potency does the source give for O=C(NCCCNC(=O)c1ccc[nH]c1=O)c1cc(-c2ccccc2)on1 here?
**A.** inactive

**Q.** Cc1nc(Nc2cnn(C3CCNCC3)c2)nc2c1N(C)C(=O)c1cc3ccccc3cc1N2C was tested. Which Potency did it give?
**A.** inactive

**Q.** For Fc1ccc2c(CCNCc3cccc(OCC(F)(F)C(F)F)c3)c[nH]c2c1, which Potency is on record?
**A.** inactive

**Q.** C=C1C(=O)O[C@@H]2/C=C(\C)CC/C=C(/C=O)[C@H](OC)[C@@H](OC(=O)C(C)C)[C@@H]12 was tested. Which Potency did it give?
**A.** inactive

**Q.** Which Potency does the source give for COC(=O)c1cc2c(C(F)(F)F)cc(-c3ccccc3)cc2n1O here?
**A.** inactive

**Q.** With CC(C)/C=C1\NC(=O)C(C(C)C)n2c1nc1ccccc1c2=O (stereo not given) as the compound, how does the Potency read?
**A.** inactive

**Q.** Which Potency does the source give for C/C1=C\CCC2=CC(OC2=O)C(C)(C)/C=C/C1=O (stereo not given) here?
**A.** inactive

**Q.** For CC(=O)Nc1cccc(Nc2ncnc(N3CCC(OCc4ccc(OC(F)(F)F)cc4)CC3)n2)c1C, which Potency is on record?
**A.** inactive

**Q.** How did the Potency turn out when COc1ccc(NC(=O)c2ccc(-c3ccc(-c4nnc(C)o4)cc3C)cc2)cc1N1CCN(C)CC1 was run?
**A.** inactive

**Q.** How did the Potency turn out when Cc1[nH]c(/C=C2\C(=O)Nc3cc(-c4ccccc4)ccc32)c(C)c1CCC(=O)O was run?
**A.** 6.01 µM (active)

**Q.** COc1cc2c(cc1OCCCN1CCCC1)N=C(N)C21CCC1 was tested. Which Potency did it give?
**A.** inactive

**Q.** Which Potency does the source give for CCCc1ccc(OCC(=O)N(Cc2nc(-c3cccnc3)no2)C(C)C)cc1 here?
**A.** inactive

**Q.** Which Potency does the source give for CC(C)=CCC[C@](C)(O[C@@H]1O[C@H](CO[C@@H]2OC[C@@H](O)[C@H](O)[C@H]2O)[C@@H](O)[C@H](O)[C@H]1O)[C@H]1CC[C@]2(C)[C@@H]1[C@H](O)C[C@@H]1[C@@]3(C)CC[C@H](O[C@@H]4O[C@H](CO)[C@@H](O)[C@H](O)[C@H]4O)C(C)(C)[C@@H]3CC[C@]12C here?
**A.** inactive

**Q.** NCC(CNc1nc(Nc2cccc(NC(=O)N3CCCC3)c2)ncc1I)C(=O)c1cccs1 (stereo not given) was tested. Which Potency did it give?
**A.** inactive

**Q.** With COc1ccc(NC(=O)c2ccc(C(=N)N(C)C)cc2)c(C(=O)Nc2ccc(Cl)cn2)c1 as the compound, how does the Potency read?
**A.** inactive

**Q.** With O=C(COc1ccc(C(=O)c2ccccc2)cc1)NC1CCN(Cc2ccccc2)CC1 as the compound, how does the Potency read?
**A.** inactive

**Q.** How did the Potency turn out when CCCOc1ccc(CCc2nc3cc(-c4c(C)noc4C)ccc3n2CCN2CCOCC2)cc1 was run?
**A.** inactive

**Q.** How did the Potency turn out when O=C(COc1ccc2ccccc2c1Br)Nc1cccnc1 was run?
**A.** 6.01 µM (active)

**Q.** Which Potency does the source give for O=S(=O)(NCc1ccccn1)c1ccc(Br)c2ccccc12 here?
**A.** inactive

**Q.** Which Potency does the source give for C=C(C(=O)O)[C@@H]1CC=C(CCC(C)=O)[C@@H](C)CC1 here?
**A.** inactive

**Q.** How did the Potency turn out when COc1ccc(OC)c(-c2ccc(NC(=O)c3ccncc3F)cc2)c1 was run?
**A.** inactive

**Q.** O=C1c2ccc(Nc3ccc(F)cc3F)cc2CCc2ccc(OCC(O)CO)cc21 (stereo not given) was tested. Which Potency did it give?
**A.** inactive

**Q.** For CC(C)(F)CC(NC(c1ccc(-c2ccc(S(C)(=O)=O)cc2)cc1)C(F)(F)F)C(=O)NC1(C#N)CC1 (stereo not given), which Potency is on record?
**A.** inactive

**Q.** How did the Potency turn out when C=CC(C)(O)CC/C=C(/C)COC(=O)C(C)C1CCC(C)(C=C)O1 (stereo not given) was run?
**A.** inactive

**Q.** With Fc1ccc(N2CCCCC2)c(NC(=S)c2ccncc2)c1 as the compound, how does the Potency read?
**A.** inactive

**Q.** Which Potency does the source give for C/C=C(\C)C(=O)OC1C(C)C2(O)C(C=C(CO)CC3(O)C(=O)C(C)=CC32)C2C(C)(C)C12OC(C)=O (stereo not given) here?
**A.** inactive

**Q.** Which Potency does the source give for CC(=O)Nc1cccc(-c2csc(Nc3cc(C)ccn3)n2)c1 here?
**A.** 3.01 µM (active)

**Q.** For Cc1c(NC(=O)OCC2COCCN2)cn2ncnc(Nc3ccc4c(cnn4Cc4cccc(F)c4)c3)c12 (stereo not given), which Potency is on record?
**A.** inactive

**Q.** With CN1CCN(c2ccc(OC(F)(F)F)c(Nc3ncc4c(n3)-c3c(c(C(N)=O)nn3CCO)CC4)c2)CC1 as the compound, how does the Potency read?
**A.** inactive

**Q.** Which Potency does the source give for CC(C)(C)C1CCN(C(=O)n2ncc(C(O)(c3ccccc3)c3ccccc3)n2)CC1 here?
**A.** inactive

**Q.** With O=C(O)CCc1nccc2c1[nH]c1ccccc12 as the compound, how does the Potency read?
**A.** inactive

**Q.** COC(=O)/C=C/C=C/C(=O)OC1C=C2COC(=O)C2(O)C2(C)CCCC(C)(C)C12 (stereo not given) was tested. Which Potency did it give?
**A.** inactive

**Q.** With COc1ccc(-c2ccccc2)cc1NS(=O)(=O)c1cc(Cl)cc(Cl)c1O as the compound, how does the Potency read?
**A.** inactive

**Q.** For C=C1CC(=O)C2OC2(C)CC2OC(=O)C(=C)C2C(O)C1OC(=O)/C(C)=C\C (stereo not given), which Potency is on record?
**A.** inactive
